Bioassay records (PubChem)
PrP UTR inh: inhibition of PrP 5' UTR reporter expression. AID 488862. hit rate 0.35% among 340,000. inhibition, % (test concentration not listed). cell-based PrP 5' UTR mRNA reporter, plate reader; in the data active = inhibition above about 52%; also: 0 = median of the neutral control wells
PrPC TRFRET: inhibitors of human cell surface prion protein PrPC; inhibition, % at 13.8 µM; hit rate 0.43% among 370,000; TR-FRET read-out; AID 720596; P04156; in the data active = inhibition above about 24%; also: 0% = median of the test wells and 100% = reference compound wells
GDH-TPI counter-1: counter-screen for M. tuberculosis FBA inhibitors: GDH-TPI coupled enzymes. GDH-TPI coupled enzyme counterscreen, NADH absorbance. hit rate 1.2% among 360,000. inhibition, % at 4.8 µM; in the data active = inhibition above about 30%;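 also: 0% = DMSO wells and 100% = wells lacking the enzyme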
Mtb hypoxia inh: inhibitors of hypoxia-regulated fluorescent reporter in Mycobacterium tuberculosis | M. tuberculosis hypoxia-regulated fluorescent reporter, fluorescence | fluorescence inhibition, % (test concentration not listed) | hit rate 0.1% among 300,000 | AID 1159583; in the data active = fluorescence inhibition mostly above about 23%, no sharp cut-off; inactive = mostly below about 17%
Mtb FBA inh: inhibitors of M. tuberculosis fructose-bisphosphate aldolase. hit rate 2.3% among 360,000. AID 588726. inhibition, % at 1 µM. P9WQA3. purified M. tuberculosis FBA, fluorescence read-out;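 also: 0% = vehicle and 100% = reference inhibitor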
Target sequence (P9WQA3 whole entry, looked up): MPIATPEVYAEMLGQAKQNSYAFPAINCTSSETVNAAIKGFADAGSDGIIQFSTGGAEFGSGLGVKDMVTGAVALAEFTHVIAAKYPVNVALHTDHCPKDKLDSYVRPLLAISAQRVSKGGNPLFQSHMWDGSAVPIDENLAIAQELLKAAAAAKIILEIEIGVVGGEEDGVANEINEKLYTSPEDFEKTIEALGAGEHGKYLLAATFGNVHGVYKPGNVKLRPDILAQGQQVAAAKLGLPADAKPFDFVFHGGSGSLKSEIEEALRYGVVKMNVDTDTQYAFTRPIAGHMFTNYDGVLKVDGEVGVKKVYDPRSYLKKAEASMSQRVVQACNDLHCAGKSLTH
Yp Topo-I inh: blocks Yersinia pestis topoisomerase I activity; activity, % at 10 µM; Y. pestis Topo-I cleavage product accumulation, plate reader; hit rate 0.064% among 360,000; in the data active = activity above about 50%, passing the limit was not always enough
PrP UTR cherry: prion 5' UTR mRNA inhibition, cherry-pick retest. AID 504592. hit rate 48% among 1,100. shares compounds with PrP UTR inh. cell-based prion protein 5' UTR reporter, plate reader. inhibition, % at 2.5 µM; in the data active = inhibition above about 54%
Mtb FBA confirm: confirmation of M. tuberculosis fructose-bisphosphate aldolase inhibitors; shares compounds with Mtb FBA inh; purified M. tuberculosis FBA, fluorescence read-out; inhibition, % at 1 µM; hit rate 78% among 5,600; AID 651616;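 also: 0% = vehicle wells and 100% = reference inhibitor wells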
GDH-TPI counter-2: inhibits GDH-TPI coupling enzymes, flagging Mtb FBA hits; hit rate 81% among 5,600; shares compounds with Mtb FBA inh; GDH-TPI coupled enzyme counterscreen, fluorescence; inhibition, % at 1 µM; in the data active = inhibition above about 10%
An asterisk follows results filed as active. Rows were chosen to be rich in hits. Some 3.8% of all compounds tested hit in one or more screens of this group. Rule as the data show it, unless noted: active = inhibition above about 27%; inactive = the rest.

Cc1ccc(-c2cn3nc(C)c(C)nc3n2)cc1 was read as PrP UTR inh 67*, PrPC TRFRET -31, GDH-TPI counter-1 -3, Mtb FBA inh 34*, Yp Topo-I inh 5, PrP UTR cherry 65*, Mtb FBA confirm 3 and GDH-TPI counter-2 3.
Screening O=C(c1ccccc1)c1cc([N+](=O)[O-])ccc1N1CCOCC1 returned PrP UTR inh -2, PrPC TRFRET -16, GDH-TPI counter-1 15, Mtb hypoxia inh 7, Mtb FBA inh -6 and Yp Topo-I inh 14.
For O=C(c1ccccc1)n1ccc(-c2cnc(-c3ccccc3)s2)n1 the results were PrP UTR inh 54*, PrPC TRFRET -9, GDH-TPI counter-1 12, Mtb FBA inh 95*, Yp Topo-I inh 2, PrP UTR cherry -35, Mtb FBA confirm 73* and GDH-TPI counter-2 58*.
Screening CC(=NNC(=O)C1COc2ccccc2O1)c1ccc(Cl)s1 (stereo unspecified) returned Mtb hypoxia inh 14.
O=C(c1ccc(F)cc1)N1CCOCC1 was read as PrP UTR inh 69*, PrPC TRFRET 4, GDH-TPI counter-1 -3, Mtb hypoxia inh 14, Mtb FBA inh 0, Yp Topo-I inh 0 and PrP UTR cherry -18.
`CC(=NNC(=O)c1nn(C)cc1Br)c1cccc(NC(=O)c2ccncc2)c1` gave Mtb hypoxia inh -2.
For COc1cc(CCCN2CCNCC2Cc2ccc(O)cc2)cc(OC)c1OC (stereo unspecified) the results were Mtb hypoxia inh 15.
CCCSc1ccc2nc(-c3ccccc3)cn2c1 was read as PrP UTR inh 60*, PrPC TRFRET 3, GDH-TPI counter-1 5, Mtb hypoxia inh 5, Mtb FBA inh 16, Yp Topo-I inh 15 and PrP UTR cherry 75*.
`CC[C@@H](C)[C@H](NC(=O)Cc1c(C)c2c(cc(C)c3c(C)c(C)oc32)oc1=O)C(=O)O` gave PrP UTR inh -16, PrPC TRFRET -4, GDH-TPI counter-1 10, Mtb hypoxia inh -1, Mtb FBA inh 27 and Yp Topo-I inh -1.
`COc1ccc(C=NNc2ccccn2)c(OC)c1` gave Mtb hypoxia inh 0.
For O=C(O)CCCc1ccc2c(c1)CCc1ccccc1-2 the results were PrP UTR inh 65*, PrPC TRFRET -3, GDH-TPI counter-1 1, Mtb FBA inh 2, Yp Topo-I inh -10 and PrP UTR cherry 75*.
For CCOC(=O)C1C2COc3cc(OC)ccc3C2N2C(=O)N(c3ccc(C)cc3)C(=O)[C@@]12C (stereo partly specified) the results were Mtb hypoxia inh -3.
For O=C1C=C(Nc2cccc3cccnc23)c2ccccc2C1=O the results were PrP UTR inh 64*, PrPC TRFRET -18, GDH-TPI counter-1 -5, Mtb FBA inh 1, Yp Topo-I inh -12 and PrP UTR cherry -36.
C=C1CC(Cn2cc(Br)c(=O)[nH]c2=O)(c2ccc(-c3ccccc3)cc2)OC1=O (stereo unspecified) was read as PrP UTR inh 61*, PrPC TRFRET 3, GDH-TPI counter-1 9, Mtb FBA inh 5, Yp Topo-I inh 14 and PrP UTR cherry 72*.
`CC1CN(C(C)CO)C(=O)c2cccc(NS(=O)(=O)c3ccc(F)cc3)c2OC1CN(C)CC1CCCCC1` (stereo unspecified) gave Mtb hypoxia inh -11.
For Cc1cccc(C(=O)N(Cc2ccco2)c2c(N)n(Cc3ccccc3)c(=O)[nH]c2=O)c1 the results were PrP UTR inh 90*, PrPC TRFRET -9, GDH-TPI counter-1 3, Mtb hypoxia inh -5, Mtb FBA inh 0, Yp Topo-I inh 3 and PrP UTR cherry -46.
